The source of these data is PubChem BioAssay AID1852 (Sanford-Burnham Center for Chemical Genomics, 2009).

In all, about 2,500 compounds went through this assay and about 1,100 (44%) were called active. The set was probably picked from earlier hits. This is one part of the list. Values without a mark were called inactive.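 How the source made its calls: active means inhibition above 50% at 4 µM in the single-point screen; inactive means inhibition of 50% or less.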

The nature of this test: TNF-a-driven NF-kB reporter inhibitors, primary screen, selectivity assay for NOD1/NOD2 signaling inhibitor project, cell-based, HEK293T NF-kB-Luc, luminescence (AID 1852). As to conditions: TNF-a induced, 14 h, at 4 µM, stronger effect = higher value.
Consider `Cc1nc(N2CCN(c3ccccn3)CC2)c2c(C)c(C(=O)N3CCN(c4ccc(F)cc4)CC3)sc2n1`, for which the inhibition is -51.2%.

With `O=C(Nc1nnc(SCc2ccc(F)cc2)s1)c1ccccn1`, the inhibition is 109% (active).

With `COc1cccc(/C=C/c2ccc3cccc(O)c3n2)c1OC`, the inhibition was -20%.

Consider `COc1ccc(NC(C)=O)cc1S(=O)(=O)Nc1ccc(OCc2ccccc2)cc1`, for which the inhibition is 33.1%.

With `O=C(c1nnsc1S(=O)(=O)c1ccc(Cl)cc1)N1CCOCC1`, the inhibition is 52% (active).

For the compound `CCC(=O)N1c2ccc(S(=O)(=O)N3CCN(c4ccc([N+](=O)[O-])cc4)CC3)cc2CC1C` (stereo unspecified), the inhibition was 26.6%.

As to `CCOc1ccccc1NC(=O)Nc1ccc(Cl)cc1`, the inhibition is -53%.

Consider `O=C(COc1ccc(Br)cc1)Nc1ccc(Cc2ccncc2)cc1`, for which the inhibition was 64.1% (active).

In the case of `COc1ccc(CNc2nc3c(c(=O)n(Cc4ccc(Br)cc4)c(=O)n3C)n2C)cc1`, the inhibition is 15.5%.

`CC1(C)N=C(N)N=C(N)N1c1ccc(OCCCOc2ccccc2)c(Cl)c1`: the inhibition was 59.9% (active).

For `CC(=O)N1CCCc2cc(S(=O)(=O)N3CCCC(C(=O)N4CCN(c5cccc(Cl)c5)CC4)C3)ccc21` (stereo unspecified), the inhibition was 57.4% (active).

`CCSc1nsc(NC(=O)Nc2cccc(F)c2)n1`: the inhibition was 46.9%.

Turning to `O=C1/C(=C/c2ccc(O)c([N+](=O)[O-])c2)SC(=S)N1Cc1ccccc1`, the inhibition is 88.5% (active).

In the case of `CCOc1ccc(NS(=O)(=O)c2cc(Cl)ccc2OC)cc1`, the inhibition was 10.6%.

With `Cc1cc(-c2ccc(C)c(S(=O)(=O)N3CCN(c4ccc([N+](=O)[O-])cc4)CC3)c2)on1`, the inhibition was 16.8%.

Consider `CCCCc1cc(=O)oc2cc(OCC(=O)Nc3cccnc3)c(Cl)cc12`, for which the inhibition was 85.3% (active).

For `Cc1ccc(/C=C2\SC(=S)N(CCCC(=O)NNC(=O)c3ccccc3O)C2=O)cc1`, the inhibition was 67.9% (active).

Regarding `COc1ccccc1OCCCOc1cccc(/C=C2\SC(=O)NC2=O)c1`, the inhibition was 3.3%.

Turning to `O=[N+]([O-])c1cccc(NC(=S)Nc2nc(-c3ccc(Cl)cc3Cl)cs2)c1`, the inhibition was 64.3% (active).

`CCN(c1ccccc1)S(=O)(=O)c1ccc(NC(=O)c2nc(S(C)(=O)=O)ncc2Cl)cc1`: the inhibition was 30%.

For `CC(C)Cn1c(N)c(C(=O)CSc2ccc3c(c2)OCCO3)c(=O)n(C)c1=O`, the inhibition was 82.1% (active).

Regarding `CCOC(=O)C1=C(c2ccc(OC)cc2)C(=O)c2ccccc2C1=O`, the inhibition is 108% (active).

As for `Oc1ccc(N=Nc2ccccc2C(F)(F)F)c2cccnc12`, the inhibition is 20.4%.

For the compound `COc1ccc(S(=O)(=O)Nc2ccccc2C(=O)Nc2nc(-c3ccc(F)cc3)cs2)cc1OC`, the inhibition was 81.4% (active).

On to `COc1ccc(N(C(=O)CCl)C(C(=O)NCCc2ccccc2)c2cccs2)cc1` (stereo unspecified), for which the inhibition was 60.3% (active).

For `CC(C)c1ccc(-n2c(-c3ccccc3)c[n+]3c2CCc2ccccc2-3)cc1`, the inhibition is 86% (active).

With `CCc1c(C)nc2ccc(Br)cc2c1SCCC#N`, the inhibition is 43.8%.

Regarding `CC(C)(C)c1ccc(S(=O)(=O)/N=C2\C=C(NS(=O)(=O)c3ccccc3)C(=O)c3ccccc32)cc1`, the inhibition was 96.3% (active).

Turning to `Cc1ccc(/C=N/Nc2ccc(C(=O)O)cc2)s1`, the inhibition was 44.7%.

As to `COc1cccc(OCCn2cc(C=O)c3ccccc32)c1`, the inhibition was 42.4%.

For `Cc1ccc(O)c(N=Cc2cc(Cc3ccccc3)cc([N+](=O)[O-])c2O)c1`, the inhibition is -1.6%.

As to `CN1/C(=C\C=[N+](C)c2ccccc2)C(C)(C)c2ccccc21`, the inhibition was 49.5%.

Turning to `O=C(Nc1ccc(F)c([N+](=O)[O-])c1)c1cccs1`, the inhibition was 4.2%.

As for `O=C(CCl)N=c1sccn1Cc1ccccc1Cl`, the inhibition is 48.8%.

In the case of `CCC1Sc2ccc(S(=O)(=O)Nc3ccc(OC)c(OC)c3)cc2NC1=O` (stereo unspecified), the inhibition is 51.8% (active).

As to `COc1ccc(NC(=O)CN2CCc3ccccc3C2)c([N+](=O)[O-])c1`, the inhibition was -10.5%.

In the case of `Cc1ccc(C(=O)c2cnc3cc4c(cc3c2S(=O)(=O)c2ccccc2)OCCO4)cc1`, the inhibition was -56.6%.

Regarding `CC(=O)Nc1ccc(S(=O)(=O)Nc2ccc3c(c2)CCC3)cc1`, the inhibition was 85% (active).

`COc1cccc2sc(N(CCCN(C)C)C(=O)CCS(=O)(=O)c3ccccc3)nc12`: the inhibition was 44.2%.

As to `Fc1ccc2[nH]c3c(N4CCc5ccccc5C4)ncnc3c2c1`, the inhibition is 45.8%.

`COc1ccc2cc(C(N)=O)c(=Nc3ccc(C)cc3)oc2c1`: the inhibition is 62.3% (active).

Consider `Cc1[nH]c(=O)c(C(=O)/C=C/c2ccccc2F)c2c1CCCC2`, for which the inhibition was 97.7% (active).

Turning to `Cc1ccc(-n2c(C)c([N+](=O)[O-])c3ccc(O)cc32)cc1`, the inhibition is 40.4%.

Turning to `Cc1cc(Br)ccc1SCC(=O)OC/C(O)=C(\C#N)c1nc2ccccc2[nH]1`, the inhibition is 106% (active).

As to `Cc1cc(C(=O)COc2cccnc2[N+](=O)[O-])c(C)n1-c1ccccc1F`, the inhibition is 38.6%.

On to `CSc1nnc(NC(=O)c2nc(S(=O)(=O)Cc3ccc(C)cc3)ncc2Cl)s1`, for which the inhibition is 98.9% (active).

As for `CC1CCCCN1c1ncnc(N)c1[N+](=O)[O-]` (stereo unspecified), the inhibition was 59.2% (active).

On to `CCCc1nnc(NC(=O)c2nc(S(=O)(=O)Cc3ccc(C)cc3)ncc2Cl)s1`, for which the inhibition is 94.4% (active).

As to `COCCn1c(C)cc(C(=O)CSc2nnc3ccccn23)c1C`, the inhibition is 17.3%.

Turning to `Cc1ccc(S(=O)(=O)c2ccc([N+](=O)[O-])cn2)cc1`, the inhibition is 38.5%.

On to `O=C(NC(NC(=S)Nc1ccc(Cl)cc1Cl)C(Cl)(Cl)Cl)c1cccc([N+](=O)[O-])c1` (stereo unspecified), for which the inhibition was 95.7% (active).

As for `Cc1nc2ccc(NS(=O)(=O)c3ccc(C)c(C)c3)cc2s1`, the inhibition is 48.4%.

For `CCOC(=O)C1(CCc2ccccc2)CCN(C(=O)CN2C(=O)CSC2=O)CC1`, the inhibition is -1.6%.

`O=C(Nc1nc2ccccc2n1Cc1ccc(Cl)cc1)c1ccco1`: the inhibition was 41.5%.

For `C=CCn1c(Oc2ccccc2F)nc2c1c(=O)n(C)c(=O)n2C`, the inhibition is 78.4% (active).

On to `COc1ccc(CCNc2oc(COc3ccc(Br)cc3)nc2C#N)cc1OC`, for which the inhibition is 24.5%.

On to `c1ccc(-c2csc3ncnc(NCc4ccccn4)c23)cc1`, for which the inhibition was 13.4%.

For the compound `CC(=O)N1CC(C)Sc2ccc(S(=O)(=O)NCc3ccc(Cl)cc3)cc21` (stereo unspecified), the inhibition is 11.8%.

With `CCOC(=O)COc1ccc2ccccc2c1/C=C/[N+](=O)[O-]`, the inhibition is 27.3%.

On to `COc1ccc(S(=O)(=O)NCC2CCCN(Cc3cccnc3)C2)cc1` (stereo unspecified), for which the inhibition was -9.5%.

For `CCN(CC)CCNC(=O)c1ccc(NC(=O)C2CCN(c3ncnc4sc(C)c(C)c34)CC2)cc1`, the inhibition is 43.8%.

Turning to `COCCOC(=O)c1[nH]c2c(c1C)C(=O)CC(c1cc(OC)c(OC)c(OC)c1)C2` (stereo unspecified), the inhibition was 58.3% (active).

Regarding `O=[N+]([O-])c1ccc(Oc2ccc(F)cc2Br)c2ccncc12`, the inhibition is 66.6% (active).

With `Cc1ccc(SCc2cc(=O)[nH]c(SCC(=O)Nc3cc(Cl)ccc3Cl)n2)cc1`, the inhibition is 28.1%.

Regarding `CN(Cc1ccccc1)C1=CC(=[N+]2CCCCC2)CC(C)(C)C1`, the inhibition is 58.1% (active).

In the case of `Cc1ccc(/C=C/c2ccc(N(C)C)cc2)[n+](C)c1`, the inhibition was 28.5%.

As for `N=C1SCC(=O)N1c1ncc(Cc2ccccc2Cl)s1`, the inhibition is 97.5% (active).

For `Cn1nccc1C(=O)NC1CCCc2c1cnn2-c1ccccc1F` (stereo unspecified), the inhibition was 51.8% (active).

Take `NC(=O)c1c(NC(=O)C(=O)N2CCOCC2)sc2c1CCCC2`: the inhibition is 29.8%.

As for `CCCc1nc(SCC(=O)Nc2nnc(SCC)s2)c2c(=O)n(C)c(=O)n(C)c2n1`, the inhibition was 33.2%.

Turning to `C/C(=N\NC(=O)c1nnn(-c2nonc2N)c1CN1CCc2ccccc21)c1ccccc1O`, the inhibition is 78.8% (active).

Consider `O=[N+]([O-])c1ccc(O)c(-c2cc(C(F)(F)F)nc(-c3ccccc3)n2)c1`, for which the inhibition is 93.6% (active).

Take `O=C(CCl)N1N=C(c2ccco2)CC1c1ccco1` (stereo unspecified): the inhibition was 58.9% (active).

As to `COc1cc(/C=N/NC(=O)c2ccc(COc3cc(C)ccc3C(C)C)cc2)cc(OC)c1O`, the inhibition is 40.7%.

Take `Cc1ccc(S(=O)(=O)Nc2cc(C)c(O)cc2C)cc1`: the inhibition is 29.5%.

On to `Cc1ccc(-c2csc(N3CCN(CCCn4c(-c5ccncc5)nc5ccccc54)CC3)n2)cc1`, for which the inhibition was -10.9%.

Regarding `O=c1cc(-c2ccccc2)nc2c(-c3ccccc3)c(C(F)(F)F)[nH]n12`, the inhibition is 73.9% (active).

As for `C/C(=N\NC(=O)c1cccc2ccccc12)c1ccccn1`, the inhibition is 103% (active).

As for `CN(Cc1ccc(F)cc1)S(=O)(=O)c1nnc(NC(=O)c2ccccc2)s1`, the inhibition is 21%.

For `O=C(Nc1nnc(C2CC2)s1)c1cccc(S(=O)(=O)N2CCc3ccccc32)c1`, the inhibition was 9.3%.

As to `Cc1ccc(Cc2cnc(N3C(=N)SC(c4ccccc4)C3=O)s2)cc1` (stereo unspecified), the inhibition is 99.6% (active).

`Cc1ccc(C(=O)NC(=C(Cl)Cl)S(=O)(=O)c2ccccc2)cc1`: the inhibition was 97.7% (active).

Turning to `O=C(Cc1ccc(Cl)cc1Cl)Nc1ccncc1Cl`, the inhibition is 50% (active).

Regarding `COc1cccc(OCc2cc(C(=O)NCc3cnc4ccccn34)no2)c1`, the inhibition is 4.4%.

In the case of `Cn1cc(S(=O)(=O)N2CCc3ccccc32)cc1C(=O)NC(C)(C)C`, the inhibition was 38.6%.

With `Cc1sc2nc(SCc3ccc(C(=O)O)cc3)n(Cc3ccco3)c(=O)c2c1C`, the inhibition was 74.6% (active).

The term inhibition denotes the relative decrease from the control value, in per cent.
